Records with an inconclusive call do not appear. The source made the active and inactive calls. Rule for the calls: active = hit-call score of the fitted dose curve at least 0.9, where 1 is the maximum; inconclusive = response in the unintended direction; inactive = score below 0.9.
Experiment: ACEA_ER_80hr: ACEA Biosciences xCELLigence Real-Time Cell Analysis on Estrogen Receptor Agonism for Proliferation (AID 2282667)
Conditions: T47D proliferation, impedance (xCELLigence), 80 h
Summary of the method: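 Real-time impedance growth kinetics of human T-47D breast cells read 80 h after dosing, gain-of-signal fitted relative to DMSO. Compounds: 1:4 serial series, top final concentration 100 uM, n = 2.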

Q: Which outcome does the source give for `CC=CC(=O)C1=C(C)C=CCC1(C)C` here?
A: inactive

Q: Which outcome does the source give for `CC(=O)CCC(=O)O` here?
A: inactive

Q: For `CCCCCCCCCCO[C@@H]1O[C@H](CO)[C@@H](O)[C@H](O)[C@H]1O`, which outcome is on record?
A: inactive

Q: Which outcome does the source give for `CCCCCCCCSCc1cc(C)c(O)c(CSCCCCCCCC)c1` here?
A: inactive

Q: For `CC(=O)c1cccnc1`, which outcome is on record?
A: inactive

Q: Which outcome does the source give for `CCCCCCCCCCOC(=O)c1ccccc1C(=O)OCCCCCCCC` here?
A: inactive

Q: For `Nc1ccc(N)c([N+](=O)[O-])c1`, which outcome is on record?
A: inactive

Q: For `NC(N)=S`, which AC50 is on record?
A: 1.29 µM (active)

Q: Which outcome does the source give for `c1ccc(Cc2ccccc2)cc1` here?
A: inactive

Q: Which outcome does the source give for `O=C(O)c1ccco1` here?
A: inactive

Q: With `N#CCCCC(C#N)CCC#N` (configuration not stated) as the molecule, how does the outcome read?
A: inactive

Q: For `CN(C)C`, which outcome is on record?
A: inactive

Q: Which outcome does the source give for `CC(=O)N(C)C` here?
A: inactive

Q: For `CC(C)N(c1ccccc1)C(C)C`, which outcome is on record?
A: inactive

Q: Which outcome does the source give for `CCOC(=O)C=Cc1ccccc1` here?
A: inactive

Q: For `COc1ccccc1O`, which outcome is on record?
A: inactive

Q: With `N=C1N=C(N)c2ccccc21` as the molecule, how does the outcome read?
A: inactive

Q: With `N[C@@H](CCC(=O)O)C(=O)O` as the molecule, how does the outcome read?
A: inactive

Q: For `O=C(O)C1=NN(c2ccc(S(=O)(=O)O)cc2)C(=O)C1`, which outcome is on record?
A: inactive

Q: For `CC(C)Cc1ccc(C(C)C(=O)O)cc1` (configuration not stated), which outcome is on record?
A: inactive

Q: With `CC(=O)OC/C=C(C)/C=C/C=C(C)/C=C/C1=C(C)CCCC1(C)C` as the molecule, how does the outcome read?
A: inactive

Q: For `CCC(=O)OCC=Cc1ccccc1`, which AC50 is on record?
A: 10.5 µM (active)

Q: Which outcome does the source give for `CC(=O)CC(C)(C)C1CCCCC1` here?
A: inactive

Q: Which outcome does the source give for `CCCCCCCC1CCCC1=O` (configuration not stated) here?
A: inactive

Q: For `CCC(C)C1CCCCC1=O` (configuration not stated), which outcome is on record?
A: inactive

Q: For `OC[C@H]1O[C@@H](O[C@H]2[C@H](O)[C@@H](O)[C@H](O)O[C@@H]2CO)[C@H](O)[C@@H](O)[C@H]1O`, which outcome is on record?
A: inactive

Q: For `CCCC(O)C(CC)CO` (configuration not stated), which outcome is on record?
A: inactive

Q: For `C[Si]1(C)N[Si](C)(C)N[Si](C)(C)N1`, which outcome is on record?
A: inactive

Q: With `CCCCC1CCCCC(=O)O1` (configuration not stated) as the molecule, how does the outcome read?
A: inactive

Q: Which outcome does the source give for `CC(=O)c1ccc2ccccc2c1` here?
A: inactive

Q: Which outcome does the source give for `c1ccc(OCCOc2ccccc2)cc1` here?
A: inactive

Q: With `C=C(F)C(=O)OC(C(F)(F)F)C(F)(F)F` as the molecule, how does the outcome read?
A: inactive

Q: For `Cc1ccc(C(C)(C)O)cc1`, which outcome is on record?
A: inactive

Q: Which outcome does the source give for `[O-]/[N+](=N\O)c1ccccc1` here?
A: inactive

Q: Which outcome does the source give for `CCCCC/C=C\C=C\C(=O)OCC` here?
A: inactive

Q: With `CC1(C)[C@H](C=C(Cl)Cl)[C@H]1C(=O)OCc1cccc(Oc2ccccc2)c1` as the molecule, how does the outcome read?
A: inactive

Q: Which outcome does the source give for `CC(C)(C)c1cc(CCC(=O)OCCSCCOC(=O)CCc2cc(C(C)(C)C)c(O)c(C(C)(C)C)c2)cc(C(C)(C)C)c1O` here?
A: inactive

Source: PubChem BioAssay (EPA / NIEHS)
